Data reported in PubChem BioAssay (NCI).
Compounds without any hit were thinned out: in the full panel of roughly 83,000, 20% have a hit.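 Compound tested at a single concentration for 48 hours in 96-well plates; a percent growth value below 10 was scored as active.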 Values without a mark were called inactive. Calls of active or inactive are those of the source.

What was measured:
Assay in all cases: NCI-60 one-dose screen, 48 h (100 = growth as untreated, 0 = no growth, -100 = all killed)
Settings in all cases: 10 µM unless noted
NCI-H23 lung = test system: NCI-H23 lung
NCI-H226 lung = test system: NCI-H226 lung
NCI-H322M lung = test system: NCI-H322M lung
HOP-62 NSCLC = test system: HOP-62 NSCLC
NCI-H460 lung = test system: NCI-H460 lung
HOP-92 NSCLC = test system: HOP-92 NSCLC
NCI-H522 lung = test system: NCI-H522 lung
A549/ATCC NSCLC = test system: A549/ATCC NSCLC
786-0 renal = test system: 786-0 renal
COLO 205 colon = test system: COLO 205 colon
DU-145 prostate = test system: DU-145 prostate
K-562 leukemia = test system: K-562 leukemia
MALME-3M melanoma = test system: MALME-3M melanoma
MDA-MB-231 breast = test system: MDA-MB-231 breast
RXF 393 renal = test system: RXF 393 renal
SF-268 CNS = test system: SF-268 CNS
SF-295 CNS = test system: SF-295 CNS
SF-539 CNS = test system: SF-539 CNS
UACC-257 melanoma = test system: UACC-257 melanoma
M14 melanoma = test system: M14 melanoma

Row | Structure (SMILES) | growth (NCI-H23 lung) | growth (NCI-H226 lung) | growth (NCI-H322M lung) | growth (HOP-62 NSCLC) | growth (NCI-H460 lung) | growth (HOP-92 NSCLC) | growth (NCI-H522 lung) | growth (A549/ATCC NSCLC) | growth (786-0 renal) | growth (COLO 205 colon) | growth (DU-145 prostate) | growth (K-562 leukemia) | growth (MALME-3M melanoma) | growth (MDA-MB-231 breast) | growth (RXF 393 renal) | growth (SF-268 CNS) | growth (SF-295 CNS) | growth (SF-539 CNS) | growth (UACC-257 melanoma) | growth (M14 melanoma)
1 | CCOC(=O)NCCCC(=O)NCCc1ccccc1 | 98.9% | 96.3% | 106% | 108% | 110% | 111% | 106% | 107% | 105% | 114% | 103% | 106% | 103% | 108% | 101% | 101% | 104% | 106% | 103% | 102%
2 | Nc1[nH]nc2nc(-c3ccccc3)n3c4ccccc4nc3c12 | 99.9% | 95.6% | 93% | 95.7% | 93% | 122% | 82.7% | 101% | 106% | 112% | 117% | 106% | 108% | 97.9% | 93.9% | 107% | 93.2% | 103% | 105% | 99.5%
3 | O=C(O)CCCCCCCCCCN1C(=O)/C(=C2/C(=O)N(CC(=O)O)c3ccc(Br)cc32)SC1=S | 92.8% | 98.1% | 97% | 102% | 105% | 80.7% | 90.1% | 92% | 54.7% | 110% | 106% | 69.6% | 96.9% | 92.3% | 113% | 96.9% | 103% | 104% | 97.9% | 96.3%
4 | Cc1ccc2c(/C=C/C(=O)c3cc(CN4CCOCC4)c(O)c4nc(C)ccc34)cc(CN3CCOCC3)c(O)c2n1 | -2.24% (active) | -13% (active) | 17% | -7.03% (active) | 7.83% (active) | 30.9% | -54.8% (active) | 11.3% | -31.9% (active) | -25.8% (active) | -55.9% (active) | 1.93% (active) | 42.9% | 11.5% | -74.5% (active) | 13.2% | 23% | -29.4% (active) | 7.95% (active) | -20.1% (active)
5 | N[C@@H]1CCC[C@H]1NCCCCN1C(=O)c2cccc3cc([N+](=O)[O-])cc(c23)C1=O | 39.3% | 11% | 41.2% | 31.7% | 6.71% (active) | 34.5% | 40.6% | 22.4% | 25% | 22.8% | 22.2% | 18.6% | 57.5% | 45.1% | 32.3% | 34.3% | 55.5% | 32.7% | 61.2% | 63.7%
6 | COc1cc(O)c2c(=O)c3c(CC=C(C)C)cc(OC)c(O)c3oc2c1 | 41.4% | 78.7% | 38.3% | 25.4% | 12.5% | 80.8% | -12.9% (active) | 35.6% | 36.1% | 112% | 19.5% | 12.2% | 66.9% | 24.3% | 13.7% | 51.9% | 42.2% | 6.54% (active) | 63.1% | 15.6%
7 | COc1ccccc1S(=O)(=O)Nc1ccc2c3c(cc(CCC(=O)NCCCCNc4cccc5c4C(=O)N(C4CCC(=O)NC4=O)C5=O)cc13)C(=O)N2C (stereo not given) | 70.3% | -0.85% (active) | -3.45% (active) | 2.74% (active) | 97.8% | -10.7% (active) | 26.2% | 56.1% | 20.4% | 2.62% (active) | 75.9% | 17.4% | -29% (active) | -33.3% (active) | -14.4% (active) | 11.9% | 47.6% | 31.3% | 71.7% | 36%
8 | CN1CCN(c2ccc(NC3=CC(=O)c4ncncc4C3=O)cc2)CC1 | -43.5% (active) | -47.7% (active) | 10.8% | -87.5% (active) | -24.4% (active) | -61.7% (active) | -56.7% (active) | -7.95% (active) | -50.5% (active) | -69.8% (active) | -89.1% (active) | -22.1% (active) | -98.4% (active) | -15.1% (active) | -94.8% (active) | -46.3% (active) | -96.1% (active) | -96.1% (active) | -81.5% (active) | -81.8% (active)
9 | O=C(Nc1cccnc1Nc1ccc(Cl)cc1)c1cn(Cc2cccc(Oc3ccccc3)c2)nn1 | 63% | 55.9% | 68.7% | 61.1% | 35.2% | 53% | 44.6% | 42.4% | 52.2% | 73.6% | 59.7% | 23.1% | 58% | 53.3% | 44.1% | 45.2% | 29.2% | 33.6% | 62% | 21.8%
10 | COc1cc2ncnc(Nc3ccc(S(=O)(=O)Nc4nccs4)cc3)c2cc1OCCCN1CCCC1 | 99.8% | 105% | 103% | 103% | 107% | 119% | 94.1% | 102% | 105% | 113% | 105% | 84.2% | 101% | 104% | 99% | 99.2% | 106% | 101% | 99.6% | 109%
11 | COC(=O)[C@@]1(C)CC[C@]2(C)CC[C@]3(C)C4=CC=C5C(=CC(=O)C(O)=C5C)[C@]4(C)[C@@H](O)C[C@@]3(C)[C@@H]2C1 | 49.2% | 98.7% | 96.8% | 89.7% | 63.6% | -3.8% (active) | -24.2% (active) | 88.3% | -30.3% (active) | 12.8% | 21.3% | 8.3% (active) | 7.58% (active) | -0.344% (active) | -35.1% (active) | 62.5% | 74.8% | -8.84% (active) | 32% | 7.16% (active)
12 | C1CCC(N2CN3c4nonc4N4CN(C5CCCCC5)CN5c6nonc6N(C2)C3C45)CC1 (stereo not given) | 98.4% | 96.4% | 95.6% | 97.2% | 99.4% | 82.1% | 92.1% | 92.4% | 108% | 107% | 104% | 82.1% | 91.5% | 106% | 103% | 96.5% | 91.6% | 101% | 99.2% | 96%
13 | CC(C)=CC(=O)N[C@H]1CC[C@]2(C)C3CC[C@]4(C)C(C(C)N(C)C)=CCC4C3CCC2[C@H]1O (stereo not given in full) | 65% | 99.6% | 57.5% | 66.6% | 18.6% | 41% | 89.4% | 75.5% | 48.2% | -14.9% (active) | 71.9% | 19.5% | -27.3% (active) | 44.2% | 26.8% | 9.05% (active) | 59.2% | -32.2% (active) | -26.8% (active) | -56.3% (active)
14 | CCSc1ccnc(N)n1 | 120% | 101% | 106% | 94% | 113% | 98% | 105% | 118% | 98.3% | 125% | 105% | 121% | 86.3% | 104% | 125% | 93.9% | 105% | 105% | 102% | 112%
15 | Nc1cc(Br)cc2c1[nH]c(=O)c1ccccc12 | 83.4% | 91.9% | 109% | 102% | 93.4% | 77.6% | 98.1% | 91.7% | 101% | 106% | 106% | 92.5% | 124% | 102% | 103% | 106% | 108% | 112% | 94.7% | 114%
16 | Oc1c(I)cc(I)cc1CN(Cc1ccccn1)Cc1ccccn1 | 25.6% | 21.7% | 18.4% | 18.7% | 4.01% (active) | 24.4% | 11.5% | 7.57% (active) | 18.2% | 16% | 29% | 14.2% | 17.1% | 33.4% | 46.7% | 19.7% | 23.5% | 4.05% (active) | 1.45% (active) | -16.6% (active)
